High-throughput results from PubChem BioAssay.
PrPC surface inh: inhibitors of human cell surface prion protein PrPC, primary screen, cell-based, TR-FRET; inhibition, % at 13.8 µM; Major prion protein (Homo sapiens), P04156; TR-FRET read-out; 370,000 tested, 0.43% active; in the data active = inhibition above about 24%
UGM FP inh: M. tuberculosis UGM enzyme inhibitors, primary screen, biochemical, fluorescence polarization, single point | purified UGM, fluorescence polarization probe displacement | inhibition, % at 10 µM | UDP-galactopyranose mutase (Mycobacterium tuberculosis (strain ATCC 25618 / H37Rv)), … | AID 504406, 2011 | 320,000 tested, 0.06% active; in the data active = inhibition above about 10%, passing the limit was not always enough; inconclusive = no clear call, values can overlap the other calls
PriA SSB inh: inhibitors of Klebsiella pneumoniae PriA binding to SSB C-terminal tail, primary screen, biochemical, AlphaScreen | PriA–SSB C-terminal tail interaction (Klebsiella pneumoniae) | AlphaScreen SSBct-PriA binding, biotinylated peptide | 430,000 tested, 0.6% active | inhibition, % at 33 µM; in the data active = inhibition mostly above about 37%, no sharp cut-off; inactive = mostly below about 20%
PrP UTR inh: inhibition of PrP 5' UTR reporter expression | inhibition, % (no concentration beside the values) | AID 488862, 2010 | cell-based PrP 5' UTR mRNA reporter, plate reader | 340,000 tested, 0.35% active; in the data active = inhibition above about 52%
Rv3671c inh: Rv3671c serine protease inhibitors, primary screen, biochemical, fluorescence polarization, M. tuberculosis H37Rv | P9WHR9 | inhibition, % at 5.96 µM | 320,000 tested, 0.048% active | AID 2606, 2010; in the data active = inhibition above about 38%;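 also: extracellular domain of Rv3671c used as enzyme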
Target sequence (P9WHR9 whole entry, looked up, the tested form may be a part): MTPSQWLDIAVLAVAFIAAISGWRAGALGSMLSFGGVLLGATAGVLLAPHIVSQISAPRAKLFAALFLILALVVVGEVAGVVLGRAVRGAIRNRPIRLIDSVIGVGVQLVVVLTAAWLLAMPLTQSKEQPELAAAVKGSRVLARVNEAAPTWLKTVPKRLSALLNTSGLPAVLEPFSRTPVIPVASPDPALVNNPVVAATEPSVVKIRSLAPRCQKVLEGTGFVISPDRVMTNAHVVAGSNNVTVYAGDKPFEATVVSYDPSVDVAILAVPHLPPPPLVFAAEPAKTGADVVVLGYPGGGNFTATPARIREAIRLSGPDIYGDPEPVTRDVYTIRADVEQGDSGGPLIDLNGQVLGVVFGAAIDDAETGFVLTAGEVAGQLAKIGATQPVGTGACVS
FadD28 FP inh: inhibitors of FadD28 bisubstrate probe binding, primary screen, biochemical, fluorescence polarization, single point | inhibition, % at 12.5 µM | 360,000 tested, 0.22% active; in the data active = inhibition above about 8.5%, passing the limit was not always enough; inconclusive = no clear call, values can overlap the other calls
A number is an active result; n = inactive; u = inconclusive; x = no result shown. Compounds with a hit are over-represented: about 1.2% of the library has one in this group of screens.

SMILES | PrPC surface inh | UGM FP inh | PriA SSB inh | PrP UTR inh | Rv3671c inh | FadD28 FP inh
COc1cccc(CNC(=O)Cn2cccc(-c3nc(-c4ccc(Cl)cc4)no3)c2=O)c1 | x | x | n | x | x | x
CS(=O)(=O)c1ccc(CC(=O)Nc2nc(-c3ccccn3)cs2)cc1 | x | x | 75 | x | x | x
Cc1c(CNS(=O)(=O)c2ccccc2F)sc2nc(-c3ccc(F)cc3)cn12 | x | x | 36.0 | x | x | x
CC(C)(C)c1ccc(OCCn2cnc(Cl)c2Cl)cc1 | x | x | 98 | x | x | x
COc1ccc(NC(=O)C(=O)NCC(c2ccc3c(c2)CCN3C)N(C)C)c(OC)c1 (centres undefined) | x | x | n | x | x | x
CCN(CC)S(=O)(=O)c1cccc(-c2nn(-c3ccccc3)cc2/C=C(\C#N)C(=O)NCc2ccco2)c1 | n | n | n | n | n | n
Cc1ccc(OCC(=O)N2C3CCC2CC(S(=O)(=O)c2ccccc2)C3)cc1 (centres undefined) | x | x | 79 | x | x | x
CC(=O)OC[C@H]1O[C@@H](Sc2cccc3cccnc23)[C@H](OC(C)=O)[C@@H](OC(C)=O)[C@H]1OC(C)=O | n | n | 40 | n | n | n
O=C(/C=C/c1ccc2c(c1)OCO2)c1c(O)n(CCc2ccccc2)c(=O)[nH]c1=O | n | 26 | n | x | n | n
O=C(Nc1nc(-c2ccc3c(c2)OCCO3)cs1)C1CCCN1S(=O)(=O)c1cccs1 (centres undefined) | x | x | n | x | x | x
COc1ccccc1N1COc2ccc3c(=O)c(-c4ccccc4)coc3c2C1 | x | x | 32 | x | x | x
CCOC(=O)c1sc(NC(=O)c2cccc([N+](=O)[O-])c2)nc1C | x | x | n | x | x | x
COc1ccc(N2CCCS2(=O)=O)cc1NC(=O)C(=O)NC1CC1 | x | x | n | x | x | x
CCOC(=O)N1CCN(C(=O)C(=O)Nc2ccc3nc4n(c(=O)c3c2)CCCCC4)CC1 | n | n | 104 | n | n | n
NC(=O)c1ccccc1NC(=O)C1CCN(c2cc(-n3ccc4ccccc43)ncn2)CC1 | x | x | n | x | x | x
Cc1ccc(Nc2c(-c3ccc(N4CCOCC4)cc3)nc3ncccn23)cc1 | n | n | 97 | n | n | n
O=C(Nc1nc(-c2ccco2)cs1)c1ccccc1 | n | n | n | n | n | n
COc1ccc(N=Nc2nc3ccc(Br)cc3n2C)cc1 | n | 66 | n | n | n | n
O=c1cc(CSc2nnnn2-c2ccccc2)[nH]c2[nH]n(-c3ccccc3)c(=O)c12 | n | n | n | n | n | 8.9
O=C(Nc1nc(-c2ccccn2)cs1)C1CCCCN1S(=O)(=O)c1cccs1 (centres undefined) | x | x | 104 | x | x | x
CC(=O)c1ccc(NN=C(C(N)=O)C2=NC(C)(C)Cc3ccccc32)cc1 | x | x | 50 | x | x | x
Cc1ccc(NC(=O)C2C3CCCCC32)cc1[N+](=O)[O-] (centres undefined) | n | n | 41 | n | n | n
CC(=O)Nc1nc2c(s1)CN(CC(=O)Nc1ccc(C)c(Cl)c1)CC2 | x | x | n | x | x | x
O=C(NCc1ccccc1C(F)(F)F)c1ccc(=O)[nH]c1 | x | x | n | x | x | x
Cc1ccc(N2CC(O)=C(c3ccccc3)C2=N)cc1 | n | n | n | n | n | n
SMILES | PrPC surface inh | UGM FP inh | PriA SSB inh | PrP UTR inh | Rv3671c inh | FadD28 FP inh
ClC1(Cl)CC1CSc1cccc2cccnc12 (centres undefined) | x | x | 128 | x | x | x
O=C(NCCc1c[nH]c2ccccc12)c1csc(Nc2ccccc2)n1 | x | x | 28 | x | x | x
Cc1c(Cl)ccc2sc(N(CCCn3ccnc3)C(=O)COc3ccccc3)nc12 | x | x | 43 | x | x | x
O=C(NN1C(=O)/C(=C/C=C/c2ccccc2)SC1=S)c1ccncc1 | n | n | n | n | n | n
COC(CNC(=O)c1cc(Sc2nnc(C)s2)nc2ccccc12)OC | n | n | n | n | n | n
COc1cc(/C=C2\SC(=O)N(CC(=O)Nc3cccc(C)c3)C2=O)ccc1OC(C)C(=O)O (centres undefined) | n | n | n | n | n | 81
O=C(NCc1ccc(F)cc1Cl)C1CCN(c2ncccc2S(=O)(=O)N2CCCCC2)CC1 | x | x | n | x | x | x
Nc1nc(-c2ccc(-c3ccccc3)cc2)cs1 | n | n | n | n | n | n
Oc1cc(-c2ccncc2)cc2cccnc12 | n | n | 55 | n | n | n
CCc1ccc(C(=O)Nc2nc(-c3ccccn3)cs2)cc1 | x | x | 85 | x | x | x
CCOC(=O)c1ccccc1NC(=O)CSc1nnc(-c2cccnc2)o1 | x | x | n | x | x | x
CCOc1ccc(Nc2ccc(N)c(S(=O)(=O)O)c2)cc1 | n | x | n | n | x | 22
OCC#CCSc1nc2ccccc2o1 | x | x | n | x | x | x
CCOc1cccc(C2C(C(=O)c3ccc(C)o3)=C(O)C(=O)N2Cc2ccncc2)c1 (centres undefined) | n | n | n | n | n | n
Nc1nc2c(s1)-c1cccc3cccc-2c13 | x | x | 66 | x | x | x
CC(C)(C)c1csc(NC(=O)Nc2ccccc2)n1 | n | n | n | n | n | n
Cn1cccc1Cc1nnc(SCC(=O)Nc2ccc3c(c2)OCCO3)n1-c1ccc(Cl)cc1 | x | x | 80 | x | x | x
CC(C)C(C(=O)O)N1C(=O)/C(=C/C=C/c2ccco2)SC1=S (centres undefined) | x | n | n | n | n | 47
Cc1noc(C)c1S(=O)(=O)NCc1cc(-c2ccco2)n(C)n1 | x | x | n | x | x | x
CN1C(=O)c2ccc(NC(=O)c3ccc(-c4nc5ccccc5s4)s3)cc2C1=O | x | x | n | x | x | x
Nc1ccc2c3c(cccc13)C(=O)N(c1ccccc1)C2=O | n | x | n | n | x | n
COc1cc2[nH]c3c(N4CCN(c5ccccn5)CC4)ncnc3c2cc1OC | x | n | n | n | n | 9.1
COc1ccc(S(=O)(=O)N2CCC(Cn3cccn3)CC2)cc1C | x | x | n | x | x | x
CC(C)(C)N=C1NN=C(c2cc3ccccc3o2)CS1 | n | n | 42.2 | n | n | n
CCNC(=S)NCc1ccc2[nH]c(C)cc2c1 | n | n | 63 | n | n | n
SMILES | PrPC surface inh | UGM FP inh | PriA SSB inh | PrP UTR inh | Rv3671c inh | FadD28 FP inh
COc1ccc(/C=C2\SC(=O)N(CC(=O)Nc3cccc(C)c3)C2=O)cc1O | n | n | n | n | n | 26
O=[N+]([O-])c1ccc(N2CCCCC2)cc1[N+](=O)[O-] | x | x | 73 | x | x | x
COc1cccc(-c2sc3ccccc3c2-c2ccc(OCCN(C)C)cc2)c1 | n | n | 40 | n | n | n
Cc1cccc(NC(=O)CC(=O)Nc2cccc(C)c2)c1 | n | n | n | n | n | n
Cc1c(CCC(=O)O)c(=O)oc2c(C)c3occ(-c4ccc(Cl)cc4)c3cc12 | n | n | n | n | x | n
CCc1cc2cc(C)ccc2nc1SCC(=O)NNC(=O)c1ccco1 | n | n | n | n | n | n
Cc1cc(C=O)c(C)n1-c1ccc(NC2CCCC2)c([N+](=O)[O-])c1 | n | n | 68 | n | n | n
COc1ccc(Cl)cc1NC(=O)Cn1nc(-c2ccco2)c2sc(N3CCCC3)nc2c1=O | x | x | n | x | x | x
